# From the supplement of paper PMC11537057
# Structures can show the parent of a compound that is named as a salt. ± gives the standard deviation of the averaged measurements. The full ranking holds about 1,700 compounds; the median of “cell number in HSV-1-infected wells relative to infected DMSO wells (H2B-RFP signal)” is about 100, and the highest 2% start at about 140. Only a selection was taken, and the highest values are over-represented in it overall.
# Test system: A549 infected with HSV-1
# Assay: cell number in HSV-1-infected wells relative to infected DMSO wells (H2B-RFP signal); higher = more surviving cells (uninfected or antiviral-protected wells give about 200%; low = toxicity)
# Settings: 10 µM; 48 h; MOI: 0.1
# Method: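 Selleck FDA-approved library (L1300) screened in duplicate at 10 µM on A549 H2B-mRuby cells in 384-well plates, infected with HSV-1 strain 17 YFP-ICP4 at MOI 0.1 one hour before drug addition. Imaged after 2 days at 37°C. Cell growth (H2B-RFP) and infection (ICP4-YFP) are expressed as % of DMSO-treated wells. Hits: growth >90% and infection <20% of DMSO.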
row,Structure (SMILES),cell number in HSV-1-infected wells [%]
1,Cc1nccn1CC1CCc2c(c3ccccc3n2C)C1=O (stereo not given) [Ondansetron Hydrochloride Dihydrate],76 ± 13
2,Cc1nccn1CC1CCc2c(c3ccccc3n2C)C1=O (stereo not given) [Ondansetron HCl],74.7 ± 25
3,CN(C)CCC=C1c2ccccc2COc2ccccc21 [Doxepin HCl],104 ± 11
4,Cc1[nH]cnc1CN1CCc2c(c3ccccc3n2C)C1=O [Alosetron Hydrochloride],112 ± 6.3
5,COC(=O)C1=C(C)NC(C)=C(C(=O)OC(C)C)C1c1cccc2nonc12 (stereo not given) [Isradipine],97.7 ± 3.5
6,O=NN(CCCl)C(=O)NC1CCCCC1 [Lomustine],84.7 ± 27
7,CC/C=C(\C(=O)N[C@@H]1C(=O)N2C(C(=O)OCOC(=O)C(C)(C)C)=C(COC(N)=O)CS[C@H]12)c1csc(N)n1 [Cefcapene Pivoxil Hydrochloride],149.2 ± 0.042
8,CO/N=C(\C(=O)N[C@@H]1C(=O)N2C(C(=O)OCOC(=O)C(C)(C)C)=C(/C=C\c3scnc3C)CS[C@H]12)c1csc(N)n1 [Cefditoren Pivoxil],110 ± 2.6
9,CO/N=C(\C(=O)N[C@@H]1C(=O)N2C(C(=O)O)=C(COC(C)=O)CS[C@H]12)c1csc(N)n1 [Cefotaxime sodium],103 ± 12
10,CCC(=O)NS(=O)(=O)c1ccc(-c2c(-c3ccccc3)noc2C)cc1 [Parecoxib],115 ± 8.7
11,CCC(=O)NS(=O)(=O)c1ccc(-c2c(-c3ccccc3)noc2C)cc1 [Parecoxib Sodium],89.9 ± 1
12,CC(=O)NO [Acetohydroxamic acid],127 ± 15
13,Cc1nc(-c2ccc(OCC(C)C)c(C#N)c2)sc1C(=O)O [Febuxostat],95.2 ± 11
14,O=C1[C@@H]2[C@H]3CC[C@H](C3)[C@@H]2C(=O)N1C[C@@H]1CCCC[C@H]1CN1CCN(c2nsc3ccccc23)CC1 [lurasidone],75.7 ± 27
15,CN1CCOC(c2ccccc2)c2ccccc2C1 (stereo not given) [Nefopam HCl],120 ± 8.1
16,CC1(C)C[C@@H]1C(=O)N/C(=C\CCCCSC[C@H](N)C(=O)O)C(=O)O [Cilastatin],99 ± 21
17,CN(C)C(=O)COC(=O)Cc1ccc(OC(=O)c2ccc(NC(=N)N)cc2)cc1 [Camostat Mesilate],124 ± 36
18,Cc1c(C(C)C)c(=O)n(-c2ccccc2)n1C [Propyphenazone (4-Isopropylantipyrine)],78.4 ± 2.3
19,O=C(O)c1cccnc1 [Nicotinic Acid],93.2 ± 4
20,Cc1c(NC(=O)c2cccnc2)c(=O)n(-c2ccccc2)n1C [Nifenazone],145 ± 5.2
21,CCCC(CCC)C(N)=O [Valpromide],91.6 ± 13
22,CC(=O)Oc1ccc(C(=C2CCCCC2)c2ccc(OC(C)=O)cc2)cc1 [Cyclofenil],122 ± 7.6
23,CNC(=O)c1cnn(-c2nc(N)c3ncn([C@@H]4O[C@H](CO)[C@@H](O)[C@H]4O)c3n2)c1 [Regadenoson],128 ± 16
24,Nc1ccc(/N=N/c2ccccc2)c(N)n1 [Phenazopyridine HCl],121 ± 23

row,Structure (SMILES),cell number in HSV-1-infected wells [%]
1,COC(=O)C1=C(C)NC(C)=C(C(=O)OCC(C)C)C1c1ccccc1[N+](=O)[O-] (stereo not given) [Nisoldipine],92.2 ± 1.4
2,O=C(O)CSCC(=O)NC1CCSC1=O (stereo not given) [Erdosteine],121 ± 9.9
3,CC(=O)NC1CCSC1=O (stereo not given) [Citiolone],144 ± 26
4,OC[C@H]1O[C@@H](c2ccc(Cl)c(Cc3ccc(O[C@H]4CCOC4)cc3)c2)[C@H](O)[C@@H](O)[C@@H]1O,110 ± 9
5,CN[C@H]1C(=O)N[C@@H]2Cc3ccc(cc3)Oc3cc4cc(c3O[C@@H]3O[C@H](C(=O)O)[C@@H](O)[C@H](O)[C@H]3NC(=O)CCCCCCCCC(C)C)Oc3ccc(cc3Cl)[C@@H](O)[C@@H]3NC(=O)[C@H](NC(=O)[C@@H]4NC(=O)[C@@H](NC2=O)c2cc(cc(O)c2Cl)Oc2cc1ccc2O)c1ccc(O)c(c1)-c1c(O[C@H]2O[C@H](CO)[C@@H](O)[C@H](O)[C@@H]2O)cc(O)cc1[C@@H](C(=O)NCCCN(C)C)NC3=O [Dalbavancin],125 ± 2.5
6,CSCCNc1nc(SCCC(F)(F)F)nc2c1ncn2[C@@H]1O[C@H](COP(=O)(O)OP(=O)(O)C(Cl)(Cl)P(=O)(O)O)[C@@H](O)[C@H]1O [Cangrelor Tetrasodium],99.5 ± 2.3
7,CNCCCN1c2ccccc2CCc2ccccc21 [Desipramine Hydrochloride],163 ± 20
8,CN(C)CCCN1c2ccccc2CCc2ccccc21 [Imipramine HCl],134 ± 28
9,CN(C)CCCN1c2ccccc2CCc2ccc(Cl)cc21 [Clomipramine HCl],93 ± 22
10,O=C(c1ccc(F)cc1)C1CCN(CCn2c(=O)[nH]c3ccccc3c2=O)CC1 [Ketanserin],124.4 ± 0.22
11,COc1cc(NC(C)CCCN)c2ncccc2c1 (stereo not given) [Primaquine Diphosphate],118 ± 8
12,Cc1cccc(C)c1OCC(=O)N[C@@H](Cc1ccccc1)[C@@H](O)C[C@H](Cc1ccccc1)NC(=O)[C@H](C(C)C)N1CCCNC1=O [Lopinavir],85.9 ± 22
13,NCCNc1ccc(NCCN)c2c1C(=O)c1ccncc1C2=O [Pixantrone Maleate],36.1 ± 10
14,O=C1Nc2ccc(Cl)cc2[C@@](C#CC2CC2)(C(F)(F)F)O1 [Efavirenz],10.6 ± 3.5
15,CCOC(CN1CCN(CC(C)C(=O)c2ccccc2)CC1)c1ccccc1 (stereo not given) [Eprazinone 2HCl],108.9 ± 1
16,CC1=C(/C=C/C(C)=C/C=C/C(C)=C\C(=O)O)C(C)(C)CCC1 [Isotretinoin],98.64 ± 0.63
17,COc1ccc2c(c1)c(CC(=O)O)c(C)n2C(=O)c1ccc(Cl)cc1 [Indomethacin],119 ± 12
18,COc1ccc(NC(=O)c2ccc(C(=N)N(C)C)cc2)c(C(=O)Nc2ccc(Cl)cn2)c1 [Betrixaban maleate],130 ± 48
19,COc1ccc(NC(=O)c2ccc(C(=N)N(C)C)cc2)c(C(=O)Nc2ccc(Cl)cn2)c1 [Betrixaban],150 ± 40
20,COc1ccc2c(c1)c(CC(=O)O)c(C)n2C(=O)c1ccc(Cl)cc1 [Indometacin Sodium],69.9 ± 22
21,CCCOC(C(=O)OC1CCN(C)CC1)(c1ccccc1)c1ccccc1 [Propiverine hydrochloride],102 ± 5
22,COC(=O)c1ccc2c(C(=Nc3ccc(N(C)C(=O)CN4CCN(C)CC4)cc3)c3ccccc3)c(O)[nH]c2c1 [Nintedanib Ethanesulfonate Salt],91.8 ± 4.1
23,CC(C)OC(=O)CCC/C=C\C[C@@H]1[C@@H](/C=C/C(F)(F)COc2ccccc2)[C@H](O)C[C@@H]1O [Tafluprost],83.4 ± 27
24,CC#CCn1c(N2CCC[C@@H](N)C2)nc2c1c(=O)n(Cc1nc(C)c3ccccc3n1)c(=O)n2C [Linagliptin],95.4 ± 6.9

row,Structure (SMILES),cell number in HSV-1-infected wells [%]
1,Cc1c(C(N)=O)cc([N+](=O)[O-])cc1[N+](=O)[O-] [Dinitolmide],145 ± 18
2,NC(=O)c1cc(N2CC2)c([N+](=O)[O-])cc1[N+](=O)[O-],74.6 ± 11
3,NC(=O)c1ccc(I)c([N+](=O)[O-])c1 [Iniparib (BSI-201)],66.8 ± 6.8
4,C#Cc1cccc(Nc2ncnc3cc4c(cc23)OCCOCCOCCO4)c1 [Icotinib],113 ± 1.4
5,CCCCCCCCN=c1ccn(CCCCCCCCCCn2ccc(=NCCCCCCCC)cc2)cc1 [Octenidine Dihydrochloride],14.6 ± 4.9
6,CC(=O)OCC(CCn1cnc2cnc(N)nc21)COC(C)=O [Famciclovir],104 ± 3.7
7,Nc1nc(O)c2ncn(CCC(CO)CO)c2n1 [Penciclovir],205 ± 4.4
8,OC[C@H]1O[C@@H](O[C@@H]2[C@@H](CO)OC(O)(CO)[C@H]2O)[C@H](O)[C@@H](O)[C@H]1O (mixture of isomers) [Lactulose],115 ± 1.3
9,C(=C\c1ccccc1)/CN1CCN(C(c2ccccc2)c2ccccc2)CC1 [Cinnarizine],117 ± 4.5
10,CN1CCN(C(c2ccccc2)c2ccccc2)CC1 [Cyclizine 2HCl],153 ± 28
11,CN1CCC(OC(c2ccccc2)c2ccccc2)CC1 [Diphenylpyraline HCl],98.9 ± 17
12,C[N+](C)(C)CCO.O=C([O-])C(O)C(O)C(=O)O (stereo not given) [Choline bitartrate],124 ± 12
13,COc1cc(C2Oc3cc([C@H]4Oc5cc(O)cc(O)c5C(=O)[C@@H]4O)ccc3OC2CO)ccc1O (stereo not given in full) [Silibinin],95.4 ± 7
14,C=C[C@@H]1C[C@]1(NC(=O)[C@@H]1C[C@@H](Oc2ncc(OC)c3ccc(Cl)cc23)CN1C(=O)[C@@H](NC(=O)OC(C)(C)C)C(C)(C)C)C(=O)NS(=O)(=O)C1CC1 [Asunaprevir],94.5 ± 22
15,CCCCc1nc(C)c(CC(=S)N(C)C)c(=O)n1Cc1ccc(-c2ccccc2-c2nnn[nH]2)cc1 [Fimasartan],88.2 ± 16
16,Cc1cn(-c2cc(NC(=O)c3ccc(C)c(Nc4nccc(-c5cnccn5)n4)c3)cc(C(F)(F)F)c2)cn1 [Radotinib],64.4 ± 25
17,N[C@@H](Cc1c[nH]c2ccc(O)cc12)C(=O)O [5-hydroxytryptophan (5-HTP)],121 ± 13
18,O=C(O)c1ccc(NC(=O)[C@H](Cc2ccc(O)cc2)NC(=O)c2ccccc2)cc1 [Bentiromide],101 ± 29
19,CC1(C)CCC(C)(C)c2cc(NC(=O)c3ccc(C(=O)O)cc3)ccc21 [Tamibarotene],143 ± 7.9
20,C=C(c1ccc(C(=O)O)cc1)c1cc2c(cc1C)C(C)(C)CCC2(C)C [Bexarotene],85.7 ± 8.3
21,CCN(CC)C(=O)N1CCN(C)CC1 [Diethylcarbamazine citrate],89.5 ± 22
22,NC(=NCCCCCCN=C(N)N=C(N)Nc1ccc(Cl)cc1)N=C(N)Nc1ccc(Cl)cc1 [Chlorhexidine?2HCl],9.11 ± 0.6
23,Cc1cn([C@@H]2C[C@@H](O)[C@H](CO)O2)c(=O)[nH]c1=O [Telbivudine],102 ± 8.7
24,Nc1ncn([C@H]2C[C@H](O)[C@@H](CO)O2)c(=O)n1 [Decitabine],166 ± 12

row,Structure (SMILES),cell number in HSV-1-infected wells [%]
1,Nc1ncn([C@@H]2O[C@H](CO)[C@@H](O)[C@H]2O)c(=O)n1 [Azacitidine],98.3 ± 4.2
2,O=c1[nH]c(=O)n([C@H]2C[C@H](O)[C@@H](CO)O2)cc1I [Idoxuridine],175.6 ± 1.1
3,O=c1[nH]c(=O)n([C@H]2C[C@H](O)[C@@H](CO)O2)cc1F [Floxuridine],53.3 ± 3.6
4,Nc1nc(Cl)nc2c1ncn2[C@H]1C[C@H](O)[C@@H](CO)O1 [Cladribine],42.1 ± 4.5
5,CC[C@H](C)C(=O)O[C@H]1C[C@H](O)C=C2C=C[C@H](C)[C@H](CC[C@@H](O)C[C@@H](O)CC(=O)O)[C@H]21 [Pravastatin sodium],95.3 ± 16
6,NC(=O)c1cn(Cc2c(F)cccc2F)nn1 [Rufinamide],120 ± 12
7,C[C@H]1CNCCCN1S(=O)(=O)c1cccc2cncc(F)c12 [Ripasudil (K-115) hydrochloride dihydrate],114 ± 7
8,N#Cc1cc(-c2n[nH]c(-c3ccncc3)n2)ccn1 [Topiroxostat],111 ± 12
9,Cc1ncc([N+](=O)[O-])n1CC(C)O (stereo not given) [Secnidazole],99.4 ± 14
10,NS(=O)(=O)c1cc2c(cc1Cl)N=CNS2(=O)=O [Chlorothiazide],114 ± 25
11,C1N2CN3CN1CN(C2)C3 [Methenamine],124 ± 25
12,COc1ccc2cc(CCC(C)=O)ccc2c1 [Nabumetone],97.7 ± 6.2
13,OCCN1CCN(CCCN2c3ccccc3Sc3ccc(Cl)cc32)CC1 [Perphenazine],86.76 ± 0.7
14,CN1CCN(CCCN2c3ccccc3Sc3ccc(Cl)cc32)CC1 [Prochlorperazine Dimaleate],163 ± 4.8
15,CN1CCN(CCCN2c3ccccc3Sc3ccc(Cl)cc32)CC1 [Prochlorperazine dimaleate salt],124 ± 49
16,CN1CCN(CCCN2c3ccccc3Sc3ccc(C(F)(F)F)cc32)CC1 [Trifluoperazine 2HCl],57.5 ± 10
17,CC(C)C(=O)OCC(=O)[C@@]12O[C@H](C3CCCCC3)O[C@@H]1C[C@H]1[C@@H]3CCC4=CC(=O)C=C[C@]4(C)[C@H]3[C@@H](O)C[C@@]12C [Ciclesonide],120 ± 13
18,Cc1onc(-c2ccccc2Cl)c1C(=O)N[C@@H]1C(=O)N2[C@@H]1SC(C)(C)[C@@H]2C(=O)O [Cloxacillin Sodium],114 ± 15
19,Cc1onc(-c2c(Cl)cccc2Cl)c1C(=O)N[C@@H]1C(=O)N2[C@@H]1SC(C)(C)[C@@H]2C(=O)O [Dicloxacillin Sodium],146 ± 32
20,Cc1onc(-c2c(F)cccc2Cl)c1C(=O)N[C@@H]1C(=O)N2[C@@H]1SC(C)(C)[C@@H]2C(=O)O [Flucloxacillin sodium],111 ± 11
21,C[C@]12CC[C@@H]3c4ccc(O)cc4C[C@@H](CCCCCCCCC[S+]([O-])CCCC(F)(F)C(F)(F)F)[C@H]3[C@@H]1CC[C@@H]2O (stereo not given in full) [Fulvestrant],74.6 ± 24
22,C[C@@H](O)[C@H]1C(=O)N2C(C(=O)O)=C(S[C@@H]3CN[C@H](CNS(N)(=O)=O)C3)[C@H](C)[C@H]12 [Doripenem],124 ± 13
23,C[C@@H](O)[C@H]1C(=O)N2C(C(=O)O)=C(S[C@@H]3CN[C@H](CNS(N)(=O)=O)C3)[C@H](C)[C@H]12 [Doripenem Hydrate],98.3 ± 14
